# In the library only some 1.5% were active in any assay of this set; here they are far more common.
# B2AR ag – activates human beta-2 adrenergic receptor causing internalization; actives 0.43% (n = 340,000); Am2.2-beta2AR cells, FAP receptor internalization, flow cytometry; P07550; response, % (test concentration not listed); AID 504454;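 active = response above a set limit, near 3 SD of response in nonfluorescent compounds, cut at about 42% in these data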
# ABHD5-PLIN5 inh – inhibitors of human ABHD5-perilipin-5 interaction; inhibition, % at 4 µM; actives 0.78% (n = 360,000); Split G. princeps luciferase complementation, luminescence, 4 h;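 active = inhibition above the mean inhibition across every tested compound plus 3 SD, cut at about 22% in these data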;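 also: 0% = DMSO only wells and the 100% control is not disclosed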
# NTR1 agonist – NTR1 (human) agonism; NTR1-U2OS beta-arrestin-GFP spot imaging, agonist mode; actives 0.17% (n = 330,000); P30989; activation, % at 20 µM;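 active = activation at or above 40% of the spot to cytoplasm intensity ratio, with at least 20 cells analyzed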;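 also: 0% = DMSO without peptide and 100% = 100 nM NTR1 peptide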
# TLR9-MyD88 inh – TLR9-MyD88 interaction inhibition | CHO BLA complementation TLR9-MyD88, CCF4 FRET ratio | inhibition, % at 4.98 µM | actives 0.21% (n = 340,000);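 active = inhibition above the mean over all tested compounds plus 3 SD, cut at about 21% in these data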;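 also: 0% = DMSO only wells and 100% = clavulanate BLA inhibitor control wells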
# TLR4 MyD88 comp – blocks binding of human TLR4 to MyD88 | inhibition, % at 8.4 µM | O00206+Q99836 | actives 0.18% (n = 200,000) | HeLa CL3-4 TLR4/MyD88 BLA complementation, FRET ratio; in the data active = inhibition above about 25%;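 also: 0% = vehicle and 100% = reference inhibitor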
# Target sequence (O00206 whole entry, looked up): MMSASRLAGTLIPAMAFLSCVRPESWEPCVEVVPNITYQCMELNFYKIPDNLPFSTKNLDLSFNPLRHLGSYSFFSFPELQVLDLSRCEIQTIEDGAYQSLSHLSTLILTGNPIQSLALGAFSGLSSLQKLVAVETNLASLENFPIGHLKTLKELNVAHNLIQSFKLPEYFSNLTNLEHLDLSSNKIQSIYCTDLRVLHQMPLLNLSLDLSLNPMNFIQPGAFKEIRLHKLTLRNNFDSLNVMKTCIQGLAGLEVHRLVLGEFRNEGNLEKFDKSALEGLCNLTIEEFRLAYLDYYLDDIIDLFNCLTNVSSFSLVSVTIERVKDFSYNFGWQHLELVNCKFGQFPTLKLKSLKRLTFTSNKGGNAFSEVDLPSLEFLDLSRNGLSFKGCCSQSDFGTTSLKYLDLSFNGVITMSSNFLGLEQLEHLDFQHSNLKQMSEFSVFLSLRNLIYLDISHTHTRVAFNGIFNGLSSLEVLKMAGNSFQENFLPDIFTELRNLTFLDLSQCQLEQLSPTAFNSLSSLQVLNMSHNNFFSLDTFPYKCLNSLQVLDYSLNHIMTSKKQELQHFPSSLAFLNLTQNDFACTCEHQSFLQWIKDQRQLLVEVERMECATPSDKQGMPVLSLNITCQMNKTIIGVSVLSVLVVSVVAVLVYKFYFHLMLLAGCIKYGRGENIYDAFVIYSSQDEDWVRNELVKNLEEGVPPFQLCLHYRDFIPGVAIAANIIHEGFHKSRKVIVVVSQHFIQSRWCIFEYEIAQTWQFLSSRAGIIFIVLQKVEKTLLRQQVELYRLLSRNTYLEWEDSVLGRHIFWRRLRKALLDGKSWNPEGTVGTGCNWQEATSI
# Target sequence (Q99836 whole entry, looked up): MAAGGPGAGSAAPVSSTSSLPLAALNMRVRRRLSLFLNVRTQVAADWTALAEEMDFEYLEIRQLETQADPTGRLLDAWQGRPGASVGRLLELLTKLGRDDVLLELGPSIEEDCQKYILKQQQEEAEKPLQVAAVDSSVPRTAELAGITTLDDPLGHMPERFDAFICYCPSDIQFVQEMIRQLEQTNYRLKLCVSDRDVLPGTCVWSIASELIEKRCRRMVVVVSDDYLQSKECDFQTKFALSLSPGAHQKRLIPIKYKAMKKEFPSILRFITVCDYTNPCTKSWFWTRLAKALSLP
# NOD2-RIPK2 inh – NOD2-RIPK2 protein interaction inhibition. actives 0.38% (n = 360,000). inhibition, % at 4.98 µM. CHO BLA complementation NOD2-RIPK2, CCF4 ratio. O43353; in the data active = inhibition above about 21%;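 also: 0% = vehicle only and 100% = reference blocker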
# Beta2AR ag CP1 – agonists of human beta-2 adrenergic receptor; Am2.2-beta2AR cells, FAP surface receptor, flow cytometry; stronger effect = lower value; actives 25% (n = 1,100); percent response (surface receptor), % at 10 µM; shares compounds with B2AR ag;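 active = surface receptor percent response at or below 58%, roughly 3 SD from nonfluorescent compounds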
# B2AR FAP counter – flagged in Am2.2 fluorescence counterscreen for beta-2AR agonists | 1,100 tested, under 10 active | Am2.2 cells, FAP fluorogen flow cytometry; stronger effect = lower value | calls only at 10 µM | shares compounds with B2AR ag;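 active = percent response below a set limit in fluorescence channel 1 and below 50% in channel 8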
# An asterisk follows results filed as active; i = inactive; / = not tested or not shown.
SMILES,B2AR ag,ABHD5-PLIN5 inh,NTR1 agonist,TLR9-MyD88 inh,TLR4 MyD88 comp,NOD2-RIPK2 inh,Beta2AR ag CP1,B2AR FAP counter
Cc1ncc(CN2CCCC(C(=O)Nc3ccc(-c4cccc(F)c4)cc3)C2)s1 (centres undefined),51*,-2,1,-14,/,-4,25*,i
COc1ccccc1C1CC(=O)Nc2c1c(=O)n(C)c(=O)n2C (centres undefined),5,7,-1,-5,4,-10,/,/
COC(=O)C1=CN(c2ccc(C(C)(C)C)cc2)C(N)=C(C#N)C1c1ccccc1F (centres undefined),/,-5,/,/,/,-5,/,/
CN(Cc1ccccc1)c1nccn2ccnc12,/,5,/,/,/,-2,/,/
CCOC(=O)[C@]12CCC=C1N(Cc1cccc3ccccc13)C(=O)[C@H](CC(=O)NCCCCc1ccccc1)C2,/,8,/,/,/,-4,/,/
CC1=CC(Cc2ccccc2)N(C)C(C(N)=O)C1 (centres undefined),/,-1,/,/,/,-4,/,/
Cc1cccc(C)c1NC(=O)C(c1ccccc1)N1CCN(c2ccc(F)cc2)CC1 (centres undefined),/,0,/,/,/,-6,/,/
Cc1cccc(Nc2nc(N)c([N+](=O)[O-])c(N3CC(C)OC(C)C3)n2)c1 (centres undefined),24,-1,0,1,/,2,/,/
CC(=O)Nc1ccc(Nc2cc(C(C)C)nc3c(-c4ccccc4)c(C)nn23)cc1,52*,-10,26,-10,/,-2,67,i
COc1cc(CNCc2ccccn2)ccc1OCc1ccc(Cl)c(Cl)c1,5,20,0,-2,0,2,/,/
CN1CCN(c2ncnc3c2ncn3[C@H]2CN(Cc3cccnc3)C[C@@H](CO)O2)CC1,/,6,/,/,/,-9,/,/
Cc1ncc(CN2CCCC(C(=O)Nc3ccc(-c4cccc(F)c4)cc3)C2)cn1 (centres undefined),91*,12,1,-8,/,3,21*,i
COc1ccc(OC)c(NC(=O)C2(C)CCN2Cc2ccsc2)c1 (centres undefined),/,-2,/,/,/,2,/,/
COc1ccc(C2/C=C\CN(C(=O)c3ccccc3)[C@H](Cc3ccccc3)C(=O)N2Cc2ccc(F)cc2)cc1 (some centres undefined),12,-2,1,-6,/,1,105,i
CN(CC(=O)N1CCN(c2ccccn2)CC1)S(=O)(=O)c1ccc(Cl)cc1,110*,-6,0,-16,/,-4,33*,i
CN(C)CCCn1c(SCC(=O)N2c3ccccc3Sc3ccccc32)nc2ccccc2c1=O,49*,18,/,-1,-7,-1,59,i
CCc1nc2ccc(C(=O)NCCCn3ccnc3)cn2c1N(C)Cc1ccc(N(C)C)cc1,/,5,/,/,/,-16,/,/
CC(C)(C)c1ccc(C(=O)NCCCN2CCN(CCCNC(=O)c3ccc(C(C)(C)C)cc3)CC2)cc1,49*,14,24,-7,6,-4,81,i
COc1ccc(/C=N\NC(=O)c2ccccc2F)cc1COc1ccc(F)cc1F,21,2,7,9,/,9,/,/
O=S1(=O)N[C@@H](Cc2ccccc2)COc2cc(N3CCN(Cc4ccccc4F)CC3)ccc21,/,8,/,/,/,-1,/,/
CCCCS(=O)(=O)NC(=O)C1(C)CCN1C(=O)C/C=C/c1ccccc1 (centres undefined),/,3,/,/,/,2,/,/
COc1ccc(C(=O)C(CCC(CNC(C)(C)C)C(=O)c2ccc(OC)cc2)CNC(C)(C)C)cc1 (centres undefined),54*,41*,/,16,-1,16,80,i
CC1CCN(C(=O)C(C)Sc2nc(-c3ccccc3)cc(C(F)(F)F)n2)CC1 (centres undefined),15,-5,8,-2,-4,2,111,i
O=C1NC[C@H](CCCCN2C[C@H](Cc3ccccc3)N(Cc3ccccc3)C(=O)C2=O)N(CCc2ccccc2)C1=O,/,3,/,/,/,1,/,/
COc1ccc(S(=O)(=O)N(C)C[C@@H]2Oc3cc(Br)ccc3S(=O)(=O)N([C@H](C)CO)C[C@@H]2C)cc1,/,14,/,-14,/,-2,/,/
SMILES,B2AR ag,ABHD5-PLIN5 inh,NTR1 agonist,TLR9-MyD88 inh,TLR4 MyD88 comp,NOD2-RIPK2 inh,Beta2AR ag CP1,B2AR FAP counter
CCOC(=O)c1c(-c2ccc(C)o2)csc1NC(=O)CN1CCCCC1,7,-13,17,2,-10,1,/,/
COc1cc(/C=C2/S/C(=N/S(=O)(=O)c3ccccc3)NC2=O)c([N+](=O)[O-])cc1OC,-4,2,3,-4,5,-7,/,/
CCOc1ccc(C(=O)C(CN2CCOCC2)c2ccccc2)cc1 (centres undefined),-1,7,/,-6,0,6,/,/
N#Cc1c(N2CCN(c3ccc([N+](=O)[O-])cc3)CC2)[n+](=O)c2ccc(Cl)cc2n1[O-],5,-8,/,-8,/,12,/,/
CC1(C(=O)NS(=O)(=O)c2ccc3c(c2)CCO3)CCN1C(=O)c1ccccc1CCc1ccccc1 (centres undefined),/,-2,/,/,/,-12,/,/
CCSC1(SCC)N=C(N)C2(C#N)C(c3ccccc3)NC3=C(CCC3)C12C#N (centres undefined),-1,-2,1,-4,-5,-7,/,/
COc1ccc(OC)c(CCNC(=O)C2CCN(c3nnc(-n4cccc4)s3)CC2)c1,51*,7,-2,4,-5,-16,89,i
COc1ccc(-c2oc3c(c2C(=O)OCCO)C(OCCO)CCC3)cc1 (centres undefined),/,-3,/,/,/,2,/,/
CCC(=O)N(C)C[C@H]1Oc2ncc(C#Cc3cccnc3)cc2C(=O)N([C@@H](C)CO)C[C@@H]1C,/,5,/,-7,/,6,/,/
COc1ccc(CNCCC(c2ccc(F)cc2)c2ccc(OC(C)C)cc2)cc1OC (centres undefined),32,1,26,-10,/,-4,/,/
CC1(C(=O)NS(=O)(=O)Cc2ccccc2C(F)(F)F)CCN1C(=O)Cc1cccs1 (centres undefined),/,-7,/,/,/,-10,/,/
COc1cccc(/C=C/C(=O)OCC(=O)NCCNC(=O)COC(=O)/C=C/c2cccc(OC)c2)c1,10,-8,3,-14,/,-1,/,/
C=CCOC(=O)C1=C(C)NC(SCC(=O)N(CC)CC)=C(C#N)C1c1ccccc1 (centres undefined),12,-7,-1,-4,-4,-3,/,/
C=CCn1c(C)cc(C(=O)COc2ccc(N(C)S(=O)(=O)c3ccc(NC(C)=O)cc3)cc2)c1C,44*,1,2,-2,/,2,130,i
COc1ccc(C(=O)Nc2nc3cc4c(cc3s2)OCCO4)c(OC)c1,54*,8,10,-3,/,3,101,i
Fc1ccccc1N1CCN(Cc2nc(-c3ccccc3)no2)CC1,-1,1,1,3,-9,1,/,/
COC(=O)c1sc2ccccc2c1NC(=O)c1ccc(S(=O)(=O)N2CC(C)CC(C)C2)cc1 (centres undefined),11,-5,2,-13,-4,-11,/,/

# Bioassay records deposited in PubChem BioAssay by several laboratories.
